Inconclusive results are not listed. Where a structure was tested more than once in an assay, its records may differ in their call. Calls of active or inactive are those of the source. Calls come from the whole dose curve; as a rule, active = well fitted activation curve with a large enough effect in the repeat runs; inconclusive = weak or mixed curves, or effect the other way; inactive = no such curve, though single readings can be large or run the other way.
experiment: qHTS assay to identify small molecule agonists of the estrogen related receptor signaling pathway with the pleiotropic PPARgamma coactivator (PGC) from Tox21 10K library (AID 1224842); details: PGC/ERR reporter cell line, luciferase ONE-Glo, 18 h; series mostly up to 92.4 µM; activation: at the top concentration; note: nearly all actives have a fitted effect of over 15% in size
Text: National Center for Advancing Translational Sciences [NCATS] NIH Chemical Genomics Center [NCGC] U.S. Environmental Protection Agency [EPA] National Institutes of Environmental Health Sciences [NIEHS] National Toxicology Program [NTP] Assay overview: Estrogen related receptors (ERRs), the first orphan nuclear receptors discovered, play an important role in the control of cellular energy metabolism. ERRs are required for high-energy production in response to the environmental challenges. The pleiotropic PPARgamma coactivator (PGC) is a major partner of ERR and a key regulator in energy homeostasis. Together they have been implicated in the etiology of metabolic disorders such as Type 2 diabetes and metabolic syndrome. ERR-alpha was also identified as an adverse marker for breast cancer progression; ERR-alpha-positive tumors have a poor prognosis. To screen and to identify environmental compounds that perturb the PGC/ERR signaling pathways could provide valuable information for potential therapeutic or preventive measures in the treatment of metabolic disease. For identifying PGC/ERR agonists, PGC/ERR cell line (provided by NTP) has been used to screen Tox21 10K library.
Assay Protocol Summary: The PGC/ERR cells were dispensed at 2,000 cells/5 ul/well in 1536-well white plates using a Multidrop dispenser. After the assay plates were incubated at a 37 C/5% CO2 incubator for 6 hours, 23 nL of compounds dissolved in DMSO, positive and negative controls or DMSO only was transferred to the assay plate by a pin tool. The plates were incubated at 37 C for 18 hours. 4 ul/well of One-Glo reagent was added into the assay plates using a Flying Reagent Dispenser. After 30-minute incubation at room temperature, the luminescence intensity in the plates was measured using a ViewLux plate reader.
% is set by controls: 0 for no effect and ±100 for the full control effect; potency is the fitted concentration of half-maximal effect.

Compound	activation	Potency
CC[N+](CC)(CC)CCOc1ccc(/C=C/c2ccccc2)cc1	-19.6% [at 42.5 µM] (inactive)	
Clc1sc(Cl)c(Cl)c1Cl	5.15% (inactive)	
CC(C)=CCC1=C(O)c2ccccc2C(=O)C1=O	-15.9% (inactive)	
CC(C)(c1cc(Br)c(OCC(Br)CBr)c(Br)c1)c1cc(Br)c(OCC(Br)CBr)c(Br)c1 (stereo not given)	0.823% [at 42.5 µM] (inactive)	
CC1(C)CCC[C@]2(C)[C@H]3CCO[C@]3(C)CC[C@@H]12	3.6% (inactive)	
O=C(O)CCN(C1(C(=O)NO)CCCC1)S(=O)(=O)c1ccc(Oc2ccc(F)cc2)cc1	-1.95% (inactive)	
COc1ccc2cc1Oc1ccc(cc1)C[C@H]1c3c(cc4c(c3Oc3cc5c(cc3OC)CCN(C)[C@@H]5C2)OCO4)CCN1C	-16.7% [at 42.5 µM] (inactive)	
Cc1c2ccccc2c(C)c2c1ccc1ccccc12		24.1 µM (active) and inactive
CCN(CC)c1ccc2c(-c3ccc(S(=O)(=O)O)cc3S(=O)(=O)[O-])c3ccc(=[N+](CC)CC)cc-3oc2c1	-18.7% (inactive)	
C=C(CC)C(=O)c1ccc(OCC(=O)O)c(Cl)c1Cl		inactive
COc1cc(S(=O)(=O)O)c(C)cc1N=Nc1c(O)ccc2cc(S(=O)(=O)O)ccc12	-11.5% (inactive)	
CC1(C)[C@@H](O)CC[C@]2(C)[C@H]3C(=O)C=C4[C@@H]5C[C@@](C)(C(=O)O)CC[C@]5(C)CC[C@@]4(C)[C@]3(C)CC[C@@H]12	5.67% (inactive)	
Cc1ccc(C)cc1	3.24% (inactive)	
CN(C)[C@@H](CCOc1cccc2ccccc12)c1ccccc1	-1.42% [at 42.5 µM] (inactive)	
S=c1nccc[nH]1	0.911% (inactive)	
O=C(O)O		264 nM (active)
O=C1OC2(c3ccc(O)cc3Oc3cc(O)ccc32)c2ccc(N=C=S)cc21	-3.66% (inactive)	
O=C(Nc1ccc2c(O)c(N=Nc3ccc(N=Nc4ccc(S(=O)(=O)O)cc4)cc3)c(S(=O)(=O)O)cc2c1)c1ccccc1	-17.6% (inactive)	
CN1CCC[C@@H]1CCO[C@](C)(c1ccccc1)c1ccc(Cl)cc1	12.2% [at 42.5 µM] (inactive)	
Cc1cc(C)c(/C=C2\C(=O)Nc3ccccc32)[nH]1	0.813% [at 42.5 µM] (inactive)	

Compound	activation	Potency
C1CCC(SSC2CCCCC2)CC1	1.31% (inactive)	
COc1cccc2c1C(=O)c1c(O)c3c(c(O)c1C2=O)C[C@@](O)(C(C)=O)C[C@@H]3O[C@H]1C[C@H](N)[C@H](O)[C@H](C)O1		154 nM (active)
CCOC(=O)c1ccc(C2CCC(NC[C@H](O)COc3ccc(O)c(NS(C)(=O)=O)c3)CC2)cc1 (stereo not given in full)	-8.8% (inactive)	
CN(C)Cc1cc(C(C)(C)C)c(O)c(C(C)(C)C)c1	-12.9% (inactive)	
Nc1ccc(NCCO)c([N+](=O)[O-])c1	-7.46% (inactive)	
OC1CCC(C2CCCCC2)CC1 (stereo not given)	-8.55% (inactive)	
CC1=Nc2ccccc2C1(C)C		30700 nM (active)
Cc1c(C)c2c(c(C)c1OC(=O)c1cccnc1)CC[C@@](C)(CCC[C@H](C)CCC[C@H](C)CCCC(C)C)O2	2.98% [at 42.5 µM] (inactive)	
Cc1cc(-c2ccc(N=Nc3cc(S(=O)(=O)O)c4ccccc4c3N)c(C)c2)ccc1N=Nc1cc(S(=O)(=O)O)c2ccccc2c1N	-27.6% (inactive)	
CCCCN(CCCC)CC(O)c1cc(Cl)cc2c1-c1ccc(Cl)cc1/C2=C/c1ccc(Cl)cc1 (stereo not given)	-1.09% [at 42.5 µM] (inactive)	
O=C(O)c1cc(=O)c2ccccc2o1	0.839% [at 42.5 µM] (inactive)	
COC(=O)c1ccccc1OC	0.508% (inactive)	
COC(=O)C1=C(C)NC(C)=C(C(=O)OCCN2CCN(C(c3ccccc3)c3ccccc3)CC2)C1c1cccc([N+](=O)[O-])c1 (stereo not given)	-20.5% [at 42.5 µM] (inactive)	
Clc1ccnc(Cl)n1	0.251% (inactive)	
CCO[C@@H]1O[C@H](C(COCc2ccccc2)OCc2ccccc2)[C@H](OCc2ccccc2)[C@H]1O (stereo not given in full)	-11.8% [at 42.5 µM] (inactive)	
O=C(O)c1cc(-c2ccc(F)cc2F)ccc1O	-16% [at 42.5 µM] (inactive)	
C=CC(=O)Nc1cc2c(Nc3ccc(F)c(Cl)c3)ncnc2cc1OCCCN1CCOCC1		3760 nM (active)
COc1c(C)c2c(c(O)c1C/C=C(\C)CCC(=O)OCCN1CCOCC1)C(=O)OC2		237 nM (active)
CC(C)OC(=O)C(O)(CC(=O)O)CC(=O)O	-1.33% (inactive)	
Cc1c(F)c(N2CCNC(C)C2)cc2c1c(=O)c(C(=O)O)cn2C1CC1 (stereo not given)	0.232% [at 42.5 µM] (inactive)	
